Data: PubChem BioAssay (NCATS)
Inconclusive results are not listed. The source made the active and inactive calls. Unless noted, calls come from the whole dose curve; as a rule, active = well fitted curve in the direction sought with a large enough effect; inconclusive = small, poorly fitted or top-dose-only effect, or another doubt; inactive = no such curve, though single readings can be large; an effect the other way counts as inactive or inconclusive.

Legend:
[1] = molecular target: Lysosomal acid glucosylceramidase (Homo sapiens) (UniProt P04062); assay: Glucocerebrosidase-p2 (AID 348; in the data active = potency below about 10 µM; note: potency is the fitted concentration of half-maximal effect); settings: purified GBA, blue fluorogenic substrate, 40 min
Summary of the method: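 Compounds titrated from 0.6 nM upwards against 0.2 nM enzyme in pH 5.9 citric acid/KH2PO4, taurocholate, tween-20; blue fluorogenic substrate 80 uM, 40 min room temperature, stopped and read Ex 365/Em 440 for AC50.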

[2] = AP1 Signaling Pathway (AID 357; active = well fitted curve in either direction with a large enough effect, not every such curve was filed as active; note: % is set by controls: 0 for no effect and ±100 for the full control effect); settings: ME-180 AP-1-bla reporter, EGF-induced, beta-lactamase ratio, 5 h; at 7.69 µM (top of the series) unless noted
Summary of the method: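 ME-180 cells with beta-lactamase reporter under AP-1 response element, stimulated with EC50 EGF; compounds tested in titration series, 5 h at 37 °C. CCF4 substrate added 2.5 h at room temperature; 460/530 nm emission ratio gave %activity and AC50.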

[3] = molecular target: Cytochrome P450 1A2 (Homo sapiens) (UniProt P05177); assay: p450-cyp1a2 (AID 410; calls by dose curve; note: potency is the fitted concentration of half-maximal effect;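 for activity change, negative = inhibition: -100% = full effect of reference inhibitor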); settings: recombinant CYP1A2, luciferin-ME demethylation, luminescence; series mostly up to 57 µM
Summary of the method: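 Inhibition was calculated relative to 57 uM furafylline (full inhibition). The reaction used human CYP1A2 at 20nM with Luciferin-ME at its Km, 100uM, driven by an NADPH-regenerating system for 60 min at room temperature.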

[4] = NFAT Signaling Pathway (AID 444; active = well fitted curve in either direction with a large enough effect, not every such curve was filed as active;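 note: carbachol stimulus at about its EC50 of 1 µM final; % is set by controls: 0 for no effect and ±100 for the full control effect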); settings: Jurkat NFAT-bla M1, carbachol, beta-lactamase ratio, 5 h; at 7.69 µM (top of the series) unless noted
Summary of the method: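 Jurkat cells with NFAT-driven β-lactamase reporter and co-expressed M1 receptor, stimulated with carbachol (final 1 uM, ~EC50), compound titration, 5 h at 37 °C. CCF4 loaded 1 h at RT; 460/530 nm ratio gave %activity and AC50.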

[5] = Stat Signaling Pathway (AID 446; active = well fitted curve in either direction with a large enough effect, not every such curve was filed as active;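 note: ME-180 cervical cancer cells given 40 pM IL-6 alongside compound; SIE-controlled beta-lactamase reporter measured as 460/530 nm FRET emission ratio; % is set by controls: 0 for no effect and ±100 for the full control effect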); settings: ME-180 SIE beta-lactamase reporter, IL-6 stimulated, 5 h; at 7.69 µM (top of the series) unless noted
Summary of the method: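 ME-180 cells carrying a SIE-driven beta-lactamase reporter are stimulated with 40 pM IL-6 for 5 h at 37C in the presence of compound. The 460/530 nm FRET substrate ratio is read after 2.5 h at RT. Data are normalised to 300 pM IL-6 and to 125 nM JAK inhibitor controls.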

[6] = molecular target: Glucocorticoid receptor (Homo sapiens) (UniProt P04150); assay: GR-EFC Redistribution (AID 451; calls by dose curve; note: potency is the fitted concentration of half-maximal effect); settings: CHO-K1 GR-EFC translocation, beta-gal luminescence, 2 h
Summary of the method: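 CHO-K1 cells expressing nuclear EA and GR-ED fragments of b-gal; compounds titrated up to 46 uM final, 2 h at 37 C. GR nuclear translocation read as complemented b-gal luminescence after 1 h RT detection.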

[7] = molecular target: Mitogen-activated protein kinase 10 (Mus musculus) (UniProt Q61831); assay: JNK3 AlphaScreen Assay (AID 530; active = well fitted curve in either direction with a large enough effect, not every such curve was filed as active;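 note: kinase came from lysate of stimulated human HepG2 cells; signal reports phosphorylation of biotinylated GST-cJun 1-79 at Ser73 with 10 µM ATP; % is set by controls: 0 for no effect and ±100 for the full control effect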); settings: JNK3 lysate, c-Jun phosphorylation; series mostly up to 57.1 µM
Summary of the method: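 qHTS format: compounds tested as titrations against IL-1beta/TNF-alpha-activated HepG2 lysate JNK3 with biotin-GST-cJun substrate and 10 uM ATP at room temperature. Loss of anti-phospho-cJun AlphaScreen signal indicates inhibition.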

[8] = molecular target: 3',5'-cyclic-AMP phosphodiesterase 4B (Homo sapiens) (UniProt Q07343); assay: qHTS Assay for Inhibitors of PDE-IV (AID 607; active = well fitted activation curve with a large enough effect in the main read-out, with a control signal flat, not every such curve was filed as active; note: % of control where 0% means no effect); settings: HEK293 ACTOne CNG channel cells, membrane potential fluorescence; series mostly up to 22.9 µM
Summary of the method: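 HEK293 ACTOne cells with CNG channel (1000/well), endogenous PDE4; membrane potential dye, compounds up to 22.9 uM final. Fluorescence Ex 535/Em 590; RO 20-1724 (100 uM final) as reference.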

[9] = molecular target: Cytochrome P450 3A4 (Homo sapiens) (UniProt P08684); assay: qHTS Assay for Activators of Cytochrome P450 3A4 (AID 885); settings: recombinant CYP3A4, Luciferin-PPXE luminescence, 60 min; series mostly up to 57.1 µM; note: nearly all actives have a fitted effect of over 65% in size
Summary of the method: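 Human CYP3A4 (20 nM) with Luciferin-PPXE at 25 uM (its KM) in 200 mM KPO4; 10 min compound preincubation, then NADPH regeneration and 60 min reaction at RT. Luciferin read by luminescence; normalized to 57 uM ketoconazole full inhibition.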

[10] = qHTS Assay for Lipid Storage Modulators (AID 1519; calls by dose curve); settings: Drosophila S3 cells, BODIPY lipid droplet/cell ratio, laser cytometry, cells loaded with oleic acid; for activity change, negative = inhibition: at 57.5 µM (top of the series)
Summary of the method: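 Cells seeded at 5,000 per well were treated with compounds over a concentration series and loaded with oleic acid (400 uM, as added). Lipid droplet fluorescence (488 nm excitation, 500-530 nm channel) was read by laser-scanning cytometry and normalized to 20 uM Triacsin C.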

[11] = molecular target: Dual specificity protein kinase CLK4 (Homo sapiens) (UniProt Q9HAZ1); assay: qHTS Assay for Inhibitors of CDC-like Kinase 4 (Kinase-Glo Assay) (AID 1770); settings: recombinant Clk4, Kinase-Glo ATP depletion luminescence; series mostly up to 66.7 µM; note: nearly all actives have a fitted effect of over 65% in size; note: potency is the fitted concentration of half-maximal effect
Summary of the method: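 Inhibition was judged from remaining ATP, measured by Ultra-Glo luciferase bioluminescence after Clk4 (25 nM) had acted on RS peptide at 1 uM ATP for 4.5 hours, room temperature.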

[12] = molecular target: Dual specificity protein kinase CLK4 (Homo sapiens) (UniProt Q9HAZ1); assay: qHTS Assay for Inhibitors of CDC-like Kinase 4 (ADP-Glo Assay) (AID 1771); settings: recombinant CLK4, ADP-Glo luminescence; series mostly up to 80 µM; note: nearly all actives have a fitted effect of over 70% in size; note: potency is the fitted concentration of half-maximal effect
Summary of the method: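 Kinase reaction: Clk4 at 25 nM, RS repeat peptide substrate at 100 uM, ATP at 1 uM, 1 hr, room temperature. Product ADP detected as luciferase signal via ADP-Glo.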

[13] = molecular target: Dual specificity protein kinase CLK4 (Homo sapiens) (UniProt Q9HAZ1); assay: qHTS Assay for Inhibitors of CDC-like Kinase 4 (ADP-FP Assay) (AID 1795); settings: Transcreener ADP fluorescence polarization; series mostly up to 50 µM; note: nearly all actives have a fitted effect of over 60% in size; note: potency is the fitted concentration of half-maximal effect
Summary of the method: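 Inhibition of ADP formation by 6.25 nM Clk4 is measured using 1 uM ATP and 100 uM RS repeat peptide over one hour. Produced ADP displaces a fluorescent tracer from antibody, lowering polarization.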

[14] = molecular target: Ubiquitin carboxyl-terminal hydrolase 1 (Homo sapiens) (UniProt O94782); assay: Inhibitors of USP1/UAF1: Pilot qHTS (AID 504865); settings: purified USP1/UAF1, Ub-rhodamine cleavage fluorescence; series mostly up to 54.9 µM;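 note: rhodamine fluorescence freed from ubiquitin-rhodamine substrate followed over time; top concentration of the series differs between compounds; % is set by controls: 0 for no effect and ±100 for the full control effect; nearly all actives have a fitted effect of over 35% in size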
Summary of the method: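 Kinetic fluorescence assay: 1nM USP1/UAF1, 15 min compound preincubation, then 150nM Ub-Rho; 480/540 nm.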

[15] = molecular target: Glucocorticoid receptor (Homo sapiens) (UniProt P04150); assay: GR-GFP Redistribution (AID 450;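 active = compounds whose dose series gives a full or clear partial fitted curve of increased nuclear translocation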; note: potency is the fitted concentration of half-maximal effect); settings: U2OS GR-GFP nuclear translocation, laser cytometry, 2 h
[16] = qHTS Assay for Identification of Small Molecule Agonists for Hypoxia Response Element Signaling Pathway (AID 914; active = well fitted activation curve with a large enough effect in the signal ratio, with a control signal flat, not every such curve was filed as active; the % refers to the signal ratio; note: % of control where 0% means no effect); settings: ME-180 (cervical carcinoma) HRE-bla reporter, beta-lactamase ratio, CoCl2, 17 h; activation: stronger effect = higher value
Summary of the method: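 HRE-bla ME-180 assay for agonist-like enhancement of an EC50 CoCl2 stimulus: 17 h at 37 degrees Celsius, CCF4 for 2.5 h, ratiometric 460/530 nm signal converted to %Activity and fitted to AC50.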

[17] = measured here: cell count channel max response
[18] = measured here: lipid channel max response

Ubiquitin carboxyl-terminal hydrolase 1 (Homo sapiens), sequence (O94782 whole entry, looked up): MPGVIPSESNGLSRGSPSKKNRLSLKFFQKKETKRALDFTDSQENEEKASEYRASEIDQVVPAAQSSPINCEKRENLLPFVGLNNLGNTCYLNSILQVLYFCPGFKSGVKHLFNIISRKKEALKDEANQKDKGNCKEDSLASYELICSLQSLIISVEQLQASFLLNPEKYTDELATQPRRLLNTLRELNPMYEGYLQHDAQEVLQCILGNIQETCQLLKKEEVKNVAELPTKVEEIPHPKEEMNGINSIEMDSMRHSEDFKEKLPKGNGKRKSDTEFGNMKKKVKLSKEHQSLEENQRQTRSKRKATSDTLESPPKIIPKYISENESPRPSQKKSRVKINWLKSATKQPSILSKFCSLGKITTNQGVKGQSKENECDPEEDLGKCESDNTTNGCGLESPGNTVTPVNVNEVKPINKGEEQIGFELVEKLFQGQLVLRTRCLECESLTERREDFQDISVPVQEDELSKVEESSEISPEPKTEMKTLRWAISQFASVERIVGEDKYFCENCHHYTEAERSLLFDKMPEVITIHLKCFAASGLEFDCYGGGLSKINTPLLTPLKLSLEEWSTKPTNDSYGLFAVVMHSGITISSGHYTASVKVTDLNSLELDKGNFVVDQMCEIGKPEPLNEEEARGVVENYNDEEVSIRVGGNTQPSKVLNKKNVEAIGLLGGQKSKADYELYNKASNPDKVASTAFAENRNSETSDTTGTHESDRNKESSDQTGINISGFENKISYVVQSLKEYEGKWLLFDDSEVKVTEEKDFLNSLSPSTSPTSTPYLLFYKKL
Cytochrome P450 1A2 (Homo sapiens), sequence (P05177 whole entry, looked up): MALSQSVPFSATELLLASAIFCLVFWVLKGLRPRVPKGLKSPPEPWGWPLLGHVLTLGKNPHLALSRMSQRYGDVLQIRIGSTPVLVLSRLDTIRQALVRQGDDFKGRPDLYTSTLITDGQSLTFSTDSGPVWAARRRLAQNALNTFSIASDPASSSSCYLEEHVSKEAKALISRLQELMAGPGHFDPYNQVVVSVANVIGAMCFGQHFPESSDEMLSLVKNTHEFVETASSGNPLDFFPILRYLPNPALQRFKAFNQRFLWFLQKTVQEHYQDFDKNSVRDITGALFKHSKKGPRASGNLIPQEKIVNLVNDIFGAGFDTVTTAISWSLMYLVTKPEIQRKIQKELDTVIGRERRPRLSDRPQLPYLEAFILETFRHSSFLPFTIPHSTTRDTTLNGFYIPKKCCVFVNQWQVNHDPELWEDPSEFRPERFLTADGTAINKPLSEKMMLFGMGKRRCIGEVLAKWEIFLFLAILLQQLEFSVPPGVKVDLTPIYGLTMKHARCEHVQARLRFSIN
3',5'-cyclic-AMP phosphodiesterase 4B (Homo sapiens), sequence (Q07343 whole entry, looked up): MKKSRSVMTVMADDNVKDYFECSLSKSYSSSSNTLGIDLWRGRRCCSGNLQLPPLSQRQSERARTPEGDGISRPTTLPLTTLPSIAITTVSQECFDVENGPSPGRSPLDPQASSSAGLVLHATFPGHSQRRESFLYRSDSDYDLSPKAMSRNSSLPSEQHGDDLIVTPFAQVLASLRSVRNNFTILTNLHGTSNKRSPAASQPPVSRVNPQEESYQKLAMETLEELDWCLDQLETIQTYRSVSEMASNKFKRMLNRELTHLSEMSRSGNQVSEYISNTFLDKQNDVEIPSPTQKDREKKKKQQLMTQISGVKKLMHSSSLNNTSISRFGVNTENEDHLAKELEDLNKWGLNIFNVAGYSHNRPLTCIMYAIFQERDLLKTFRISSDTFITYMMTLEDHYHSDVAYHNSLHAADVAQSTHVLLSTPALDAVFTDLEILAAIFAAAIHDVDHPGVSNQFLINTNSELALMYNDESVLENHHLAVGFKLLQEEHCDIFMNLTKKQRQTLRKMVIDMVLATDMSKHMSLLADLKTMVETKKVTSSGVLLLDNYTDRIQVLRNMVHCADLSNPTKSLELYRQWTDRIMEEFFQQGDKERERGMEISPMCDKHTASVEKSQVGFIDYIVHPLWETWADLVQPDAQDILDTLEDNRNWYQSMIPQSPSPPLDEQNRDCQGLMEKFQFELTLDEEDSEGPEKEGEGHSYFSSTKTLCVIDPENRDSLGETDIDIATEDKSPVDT
Lysosomal acid glucosylceramidase (Homo sapiens), sequence (P04062 whole entry, looked up): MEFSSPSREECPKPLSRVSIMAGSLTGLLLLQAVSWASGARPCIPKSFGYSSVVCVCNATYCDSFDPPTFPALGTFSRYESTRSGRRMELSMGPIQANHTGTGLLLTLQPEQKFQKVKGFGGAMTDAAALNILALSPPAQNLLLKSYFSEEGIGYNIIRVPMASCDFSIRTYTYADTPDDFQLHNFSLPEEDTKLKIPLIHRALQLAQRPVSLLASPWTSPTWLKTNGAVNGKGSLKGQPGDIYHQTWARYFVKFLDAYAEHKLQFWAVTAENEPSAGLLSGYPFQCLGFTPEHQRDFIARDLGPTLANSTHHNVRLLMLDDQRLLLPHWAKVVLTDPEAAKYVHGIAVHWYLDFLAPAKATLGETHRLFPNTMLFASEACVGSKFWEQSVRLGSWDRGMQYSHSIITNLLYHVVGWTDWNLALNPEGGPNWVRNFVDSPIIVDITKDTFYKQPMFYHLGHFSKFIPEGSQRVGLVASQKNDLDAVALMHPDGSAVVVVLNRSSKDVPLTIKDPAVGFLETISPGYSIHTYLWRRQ
Glucocorticoid receptor (Homo sapiens), sequence (P04150 whole entry, looked up, the tested form may be a part): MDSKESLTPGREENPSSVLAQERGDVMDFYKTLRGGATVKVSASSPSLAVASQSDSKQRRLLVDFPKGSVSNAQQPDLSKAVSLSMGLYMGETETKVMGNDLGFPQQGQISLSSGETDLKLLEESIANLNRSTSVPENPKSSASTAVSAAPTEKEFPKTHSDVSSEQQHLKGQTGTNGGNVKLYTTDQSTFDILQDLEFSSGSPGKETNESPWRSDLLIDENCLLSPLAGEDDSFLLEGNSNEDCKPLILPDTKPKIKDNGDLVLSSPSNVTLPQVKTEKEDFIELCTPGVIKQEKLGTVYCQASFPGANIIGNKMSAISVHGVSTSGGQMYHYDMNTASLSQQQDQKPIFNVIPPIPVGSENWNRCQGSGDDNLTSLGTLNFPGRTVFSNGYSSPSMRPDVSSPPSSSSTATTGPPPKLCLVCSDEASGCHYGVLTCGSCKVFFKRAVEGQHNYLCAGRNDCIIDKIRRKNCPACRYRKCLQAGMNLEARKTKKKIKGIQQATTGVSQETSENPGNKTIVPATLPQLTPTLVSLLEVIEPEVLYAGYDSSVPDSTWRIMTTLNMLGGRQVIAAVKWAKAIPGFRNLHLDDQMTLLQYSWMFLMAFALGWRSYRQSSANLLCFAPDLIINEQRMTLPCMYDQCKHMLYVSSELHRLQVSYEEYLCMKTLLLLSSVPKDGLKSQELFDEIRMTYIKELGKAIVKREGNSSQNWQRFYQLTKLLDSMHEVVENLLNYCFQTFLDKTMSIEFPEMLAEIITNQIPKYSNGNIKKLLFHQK
Dual specificity protein kinase CLK4 (Homo sapiens), sequence (Q9HAZ1 whole entry, looked up): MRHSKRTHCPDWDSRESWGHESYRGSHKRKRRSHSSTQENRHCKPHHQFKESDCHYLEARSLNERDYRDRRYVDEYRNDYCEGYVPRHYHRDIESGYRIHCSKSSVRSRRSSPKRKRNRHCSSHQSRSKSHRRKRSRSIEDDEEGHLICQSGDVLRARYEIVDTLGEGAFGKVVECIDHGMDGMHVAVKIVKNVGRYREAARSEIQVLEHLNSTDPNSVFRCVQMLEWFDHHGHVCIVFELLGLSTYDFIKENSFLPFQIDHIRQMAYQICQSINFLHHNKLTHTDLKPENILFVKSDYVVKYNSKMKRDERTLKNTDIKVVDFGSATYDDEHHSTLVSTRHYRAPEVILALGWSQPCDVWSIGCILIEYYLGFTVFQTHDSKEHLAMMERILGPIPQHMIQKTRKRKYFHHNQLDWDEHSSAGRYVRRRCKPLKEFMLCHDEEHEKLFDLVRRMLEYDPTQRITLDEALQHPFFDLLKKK
Cytochrome P450 3A4 (Homo sapiens), sequence (P08684 whole entry, looked up): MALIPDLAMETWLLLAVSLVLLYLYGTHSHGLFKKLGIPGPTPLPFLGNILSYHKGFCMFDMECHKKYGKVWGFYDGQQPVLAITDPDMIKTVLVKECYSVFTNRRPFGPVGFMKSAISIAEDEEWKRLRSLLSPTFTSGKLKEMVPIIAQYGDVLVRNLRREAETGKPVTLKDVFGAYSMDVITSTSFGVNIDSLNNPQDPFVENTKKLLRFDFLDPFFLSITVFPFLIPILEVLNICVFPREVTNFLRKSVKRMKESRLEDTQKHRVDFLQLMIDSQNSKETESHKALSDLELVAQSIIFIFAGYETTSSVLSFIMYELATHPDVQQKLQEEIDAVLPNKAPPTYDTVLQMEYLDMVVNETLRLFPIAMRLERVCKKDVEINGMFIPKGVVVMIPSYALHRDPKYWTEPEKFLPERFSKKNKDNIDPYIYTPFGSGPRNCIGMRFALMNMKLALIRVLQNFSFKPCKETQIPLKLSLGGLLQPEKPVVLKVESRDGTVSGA

Row | Structure (SMILES) | Potency [1] | activity change, negative = inhibition [2] | Potency [3] | activity change, negative = inhibition [4] | activity, negative = inhibition [5] | Potency [6] | Potency [7] | Potency [8] | Potency [9] | activity change, negative = inhibition [10] | max response [10, 17] | max response [10, 18] | Potency [11] | Potency [12] | Potency [13] | Potency [14] | Potency [15] | activation [16]
1 | COc1cccc(-c2nc(NC3CCNCC3)c3ccccc3n2)c1 | > 11.4 µM (inactive) | 14.7% (inactive) | 12.6 µM (active) | 23.4% (inactive) | 5.39% (inactive) | > 46 µM (inactive) | inactive | inactive | inactive | 4.76% (inactive) | 12.9% | 4.05% | 11.2 µM (active) | 11.2 µM (active) | 12.6 µM (active) | inactive |  | 
2 | CN1CCN(c2ncc3ncc(=O)n(Cc4ccc(F)cc4)c3n2)CC1 | > 11.4 µM (inactive) | -13.9% (inactive) | 25.1 µM (active) | -8.56% (inactive) | -18.8% (inactive) | > 46 µM (inactive) | inactive | inactive | inactive | 2.71% (inactive) | 5.89% | 7.12% | inactive | inactive | inactive | inactive | > 9.22 µM (inactive) | -5.68% (inactive)
3 | COc1cccc(Nc2ncc3ncc(=O)n(C)c3n2)c1 | > 11.4 µM (inactive) |  | 1.58 µM (active) | 0.44% (inactive) | -17.5% (inactive) | > 46 µM (inactive) |  | inactive | inactive | 4.86% (inactive) | 11.1% | 14.9% | 0.891 µM (active) | 1 µM (active) | 0.708 µM (active) | inactive | > 9.22 µM (inactive) | 
4 | CN(C)C(=O)c1ccc(-c2ccc3ncnc(NCc4cccs4)c3c2)cc1 | > 11.4 µM (inactive) | -29.4% (inactive) | 15.8 µM (active) | 17.3% (inactive) | -7.67% (inactive) | > 46 µM (inactive) | inactive |  | inactive | 6.27% (inactive) | 5.7% | 12.3% | 12.6 µM (active) | 7.08 µM (active) | 14.1 µM (active) |  | > 46 µM (inactive) | 
5 | O=c1c(-c2ccc(F)cc2)nc2cnc(N3CCOCC3)nc2n1C1CC1 | > 11.4 µM (inactive) | 16.2% (inactive) | inactive |  |  | > 46 µM (inactive) | inactive | inactive |  | 5.31% (inactive) | 17.4% | 19.7% | inactive | inactive | inactive | inactive | > 9.22 µM (inactive) | 
